Source: PubChem (National Center for Advancing Translational Sciences (NCATS))
JMJD2A Tudor inh = inhibitors of human JMJD2A Tudor domain; O75164; AlphaScreen JMJD2A-Tudor / H3K4me3 peptide binding; Potency, µM (top dose mostly 114 µM), for the others: at the top dose activity change, negative = inhibition, usual class: inhibitors; 4.4% of 390,000 active; AID 504339; also: potency is read from the fitted curve at half-maximal effect; % is scaled to controls: 0 for no effect and ±100 for the full control effect; nearly all actives have a fitted effect of over 50% in size
HP1b binding inh = inhibitors of HP1-beta chromodomain binding to methylated histone tails; AlphaScreen HP1-beta / biotin-H3K9me3 peptide binding; Potency, µM (top dose mostly 114 µM), inactives show top-dose activity change, negative = inhibition, hits mostly inhibitors; 0.56% of 390,000 active; also: potency is read from the fitted curve at half-maximal effect; nearly all actives have a fitted effect of over 70% in size
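HP1-beta protein (50 nM final) preincubated 30 min at room temperature with biotinylated H3(1-18)K9me3 peptide (50 nM) in PBS pH 7.4, 0.01% Tween-20, then compound added for 30 min. AlphaScreen streptavidin donor/nickel chelate acceptor beads (10 ug/mL final), 30 min dark, luminescence read.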
PI5P4K alpha inh = blocks human PI5P4K alpha kinase activity; 1.2% of 330,000 active; max response, %; PI5P4Kalpha enzyme, ADP-Glo luminescence, 60 min; active compounds read low; active = max response of -50% or lower; inconclusive = between -30% and -50%; inactive = -30% or higher; also: value at the top dose of about 77 µM; % is scaled to controls: 0 for no effect and ±100 for the full control effect
Target sequence (P48426 whole entry, looked up): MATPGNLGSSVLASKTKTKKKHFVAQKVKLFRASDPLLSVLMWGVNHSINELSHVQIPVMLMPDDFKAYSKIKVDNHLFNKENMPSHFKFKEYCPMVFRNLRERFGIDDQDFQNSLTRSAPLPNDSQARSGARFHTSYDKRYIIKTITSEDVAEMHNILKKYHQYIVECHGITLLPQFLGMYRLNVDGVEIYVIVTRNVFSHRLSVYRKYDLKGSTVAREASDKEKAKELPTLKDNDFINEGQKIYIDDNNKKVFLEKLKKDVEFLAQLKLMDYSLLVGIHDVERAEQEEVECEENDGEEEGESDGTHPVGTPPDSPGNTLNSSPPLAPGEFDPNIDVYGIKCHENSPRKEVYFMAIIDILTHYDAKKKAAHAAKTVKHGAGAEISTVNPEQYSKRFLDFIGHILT
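qHTS, 1536-well: enzyme/substrate mix, compound by pin tool, 5 microM ATP final; RT 60 min; ADP-Glo reagents 1 (45 min) then 2 (30 min); luminescence.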
G9a block = blocks human histone lysine methyltransferase G9a; Q96KQ7; G9a H3K9 monomethylation, AlphaScreen, 2 h; Potency, µM (top dose mostly 102 µM), for the others: top-dose activity, negative = inhibition, most hits filed as inhibitors; 8.8% of 350,000 active; also: potency is read from the fitted curve at half-maximal effect; % is scaled to controls: 0 for no effect and ±100 for the full control effect; nearly all actives have a fitted effect of over 75% in size
Target sequence (Q96KQ7 913-1193 limits assumed): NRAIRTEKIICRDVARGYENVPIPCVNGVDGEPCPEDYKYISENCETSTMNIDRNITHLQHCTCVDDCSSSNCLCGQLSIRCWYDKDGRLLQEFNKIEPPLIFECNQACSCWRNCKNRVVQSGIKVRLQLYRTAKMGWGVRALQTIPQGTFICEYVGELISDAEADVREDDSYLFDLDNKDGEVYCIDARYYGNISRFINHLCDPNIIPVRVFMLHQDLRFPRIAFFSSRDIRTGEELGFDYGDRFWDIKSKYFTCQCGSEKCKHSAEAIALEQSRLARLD
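AlphaScreen read-out: biotin-H3K9 peptide (500 nM) methylation by 20 nM enzyme with 20 uM SAM, 2 h at room temperature after 15 min compound preincubation; anti-monomethyl H3K9 antibody plus donor/acceptor beads, 10 min dark.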
PLK1 PBD inh = inhibitors of human PLK1 polo-box domain binding. P53350. Plk1 PBD binding of FITC phosphopeptide, fluorescence polarization. Potency, µM, for the others: max response, negative = inhibition, most hits filed as inhibitors. 2.8% of 360,000 active. AID 720504; also: potency is read from the fitted curve at half-maximal effect; series mostly up to about 57 µM; % is scaled to controls: 0 for no effect and ±100 for the full control effect; nearly all actives have a fitted effect of over 65% in size
BAZ2B inh = inhibitors of human BAZ2B bromodomain; Potency, µM (highest dose often 114 µM), for inactives: at the highest dose activity change, negative = inhibition, hits mostly inhibitors; Q9UIF8; 4.4% of 360,000 active; AlphaScreen BAZ2B-H3K14Ac peptide displacement; also: potency is read from the fitted curve at half-maximal effect; % is scaled to controls: 0 for no effect and ±100 for the full control effect; nearly all actives have a fitted effect of over 60% in size
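Complex of BAZ2B and biotin-H3K14Ac (50 nM apiece) forms over 30 min at RT, then faces library compounds up to 110 uM for another 30 min; AlphaScreen beads added, 20 min dark incubation, luminescence read.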
The depositor's hits bear a star; ? = inconclusive; · = no result shown; [ ] = another dose, or the depositor's remark. Most compounds without a hit are left out; they make up all but 12% or so of the library. Unless noted, calls follow the shape of the dose curve; as a rule, active = well fitted curve in the direction sought with a large enough effect; inconclusive = small, poorly fitted or top-dose-only effect, or another doubt; inactive = no such curve, though single readings can be large; an effect the other way counts as inactive or inconclusive.

SMILES	JMJD2A Tudor inh	HP1b binding inh	PI5P4K alpha inh	G9a block	PLK1 PBD inh	BAZ2B inh
O=C(Nc1cccc(F)c1)C1CCCN(C(=O)c2ccc(Cl)cc2)C1 (stereo not drawn)	-1%	46%	0	-2%[59 µM]	-2%	-5%
CN(C)c1cc[n+](/C(C(=S)Nc2ccc(SC(F)F)cc2)=C(/[O-])c2ccccc2)cc1	?	8%	1	?	-25%	·
Cc1ccc(Nc2nc(-c3c(C)n(C)n(-c4ccccc4)c3=O)c(C)s2)cc1	?	6%	1	50µM*	-8%	?
Cn1cc(S(=O)(=O)c2ccccc2)c(=O)c2cc(F)c(N3CCCCCC3)cc21	4%	22%	·	-14%[59 µM]	·	2%
COc1ccc(-c2nc(SCC(=O)Nc3ccc4c(c3)OCO4)c(-c3ccccc3)[nH]2)cc1	-32%	11%	·	-10%[59 µM]	·	-12%
Cc1ccc(NC(=O)c2cc(S(=O)(=O)N3CCOCC3)ccc2F)c(C)c1	-19%	34%	·	4%[59 µM]	-15%	6%
Cc1ccccc1OCc1nnc(SCCN2CCCC2)n1-c1ccccc1	-4%	23%	-7	-32%	7%	79µM*
COc1cc(/C=C2/SC(=O)NC2=O)ccc1OC(=O)c1ccco1	-9%	32%	-17	18%	-20%	-3%
CC(C)CC(=O)NC(=S)Nc1ccc(N2CCOCC2)c(Cl)c1	-6%	22%	3	11µM*	-4%	-33%
COc1ccc(Cl)cc1N/C(N)=N/c1nc(C)cc(=O)[nH]1	?	24%	2	20µM*	1%	-12%
COc1cccc(C2CC(c3ccc(Cl)cc3)n3nc(N)nc3N2)c1 (stereo not drawn)	?	1%	-6	-5%	21µM*	8%
CC(=O)c1ccc2c(c1)N(C)c1ccccc1S2	151%[57.1 µM]	456%	11	160%[59 µM]	-16%	223%
Cc1cc(Oc2ccc(Cl)cc2)nc(-c2ccccn2)n1	-19%	15%	-2	18µM*	0%	-2%
CCOC(=O)C1=C(CN2CCC(C(=O)OCC)CC2)NC(=O)NC1c1ccc(Cl)cc1 (stereo not drawn)	-34%	16%	·	-42%[59 µM]	·	·
CN1CCN(C(=O)c2cccc(-c3ccc4nccn4c3)c2)CC1	·	·	-1	·	-4%	·
COc1ccc(C(=O)COC(=O)c2ccccc2O)c(OC)c1	?	28%	-57*	-32%[59 µM]	-9%	50µM*
N#CC1=C(N)NC(SCC(=O)c2ccc(Br)cc2)=C(C#N)C12CCCCC2	?	?	0	40µM*	-15%	?
C=CCn1c(SCC(=O)c2ccc(O)c(O)c2)nnc1-c1cccc(Cl)c1	?	-6%	-15	-4%[0.501 µM]	-20%	50µM*
O=C(O)c1cc(Br)ccc1NN=C1CCCCC1	-27%	-8%	-17	2.8µM*	-16%	-36%
CCOC(=O)c1c(NC(=O)COc2cccc(C)c2C)sc(C(C)=O)c1C	-7%	54%	·	32%[59 µM]	·	23%
COc1ccc(CN2C(=O)CN=C2Nc2cc(C)ccc2C)cc1	-21%	20%	-1	?	-3%	?
Cc1ccc2nc(C)c(C(=O)O)cc2c1	2%	20%	7	-43%	1%	12%
C=CCn1c(CCNC(=O)c2cccs2)nnc1SCC(=O)c1ccc(Br)cc1	-20%	28%	·	45µM*	-11%	0%
COc1cccc(CN2C(=O)C(C)N(C(=O)c3ccccc3)c3ccccc32)c1 (stereo not drawn)	-16%	26%	3	-8%	-12%	0%
C[C@H](NC(=O)c1ccccc1)C(=O)N1CCN(c2ccccc2)CC1	13%	17%	-3	-14%	2%	-2%
SMILES	JMJD2A Tudor inh	HP1b binding inh	PI5P4K alpha inh	G9a block	PLK1 PBD inh	BAZ2B inh
O=C(NCCS(=O)(=O)N1CCN(c2ccccc2F)CC1)c1ccccc1C(F)(F)F	-22%	18%[57 µM]	·	14%[59 µM]	·	-2%
CSc1nc(-c2ccco2)nn1S(=O)(=O)c1ccc(C)cc1	-12%	3%	-4	40µM*	?	-7%
CCn1c(O)c(N=NC(=O)CNc2ccc(C)cc2)c2ccccc21	56µM*	?	1	?	-5%	32µM*
COc1ccc2c(c1)CC/C(=C\c1ccc(OC)c(Cn3nc(C)cc3C)c1)C2=O	89µM*	1%	5	?	-21%	?
O=C(O)c1ccccc1NS(=O)(=O)c1ccc(NN=Cc2ccccc2F)c([N+](=O)[O-])c1	20µM*	50µM*	?	·	24µM*	·
Cc1ccsc1CN(C)CC(=O)Nc1ccc([N+](=O)[O-])cc1Cl	-29%	?	16	40µM*	-16%	-33%
Cc1ccccc1Nc1nc(N)nc(COC(=O)/C=C/c2ccco2)n1	-26%	10%	-19	50µM*	-5%	?
CCCC(C(=O)NCc1cccc(Cl)c1)N1Cc2ccccc2C1=O (stereo not drawn)	-12%	-6%	·	5%[59 µM]	·	8%
COc1cnc(-c2ccccn2)nc1Oc1ccccc1	89µM*	45%	0	-4%	-13%	25µM*
CCn1ccnc1CN1CCc2c([nH]c3ccccc23)C1C1CCCCC1 (stereo not drawn)	14µM*	-16%	-6	45µM*	27µM*	35µM*
Cc1cc2cc(CNC(=S)NCc3ccccc3)ccc2n1C	50µM*	?	1	?	-1%	25µM*
CC12C(=O)N(c3ccc(OC(=O)c4ccco4)cc3)C(=O)C1C1c3ccccc3C2c2ccccc21 (stereo not drawn)	-14%	15%	9	?	-3%	-3%
Cc1ccc(S(=O)(=O)N2CCCC(C(=O)NCCc3ccc(S(N)(=O)=O)cc3)C2)cc1 (stereo not drawn)	-5%	21%	6	27%	1%	5%
CCOc1cccc(C(=O)NC(=S)Nc2cccnc2)c1	?	7%	-6	10µM*	-3%	-33%
Cc1cc(C)c(S(=O)(=O)NCC(c2ccco2)N2CCOCC2)c(C)c1 (stereo not drawn)	-10%	24%	·	-20%[59 µM]	·	-13%
O=S1(=O)N=C(N/N=C/c2ccc(Br)o2)c2ccccc21	?	19%	-10	40µM*	-7%	0%
